Values joined by “and” are separate entries in the source; they are usually repeats but may differ in a detail not shown here. Equal values may be shown once.

This test can be described thus: compound effects on multiple myeloma cell viability – MM1S, calcein-AM fluorescence, 48 h, basal, profiling panel (AID 1165). Also: test concentration not given here. Particulars: higher = more signal.
Take `CO[C@H]1COC(=O)CC=C[C@@H](C)COC(=O)[C@H](CCSC)NC(=O)CC=C[C@@H]1C`: the z-score was 0.0739 and -0.242. Under `C=CCN(CCCCC)C(=O)C1N(C(C)(C)CO)C(=O)C2C(C(=O)O)C3C=CC21O3` (centres undefined) stands 0.369 and -0.0102; under `C=CCN1C(=O)[C@]2(O[C@H](CCn3cc(CCO)nn3)[C@@H]([Si](C)(C)c3ccc(OC)cc3)[C@@H]2C)c2cc(N3C(=O)c4cccc5cccc3c45)ccc21`, -2.66 and -2.87; under `CCC[C@@H]1C[C@@]1(CCC)[C@@H](NC(=O)c1ccc(-c2ccccc2)cc1)c1cccc(Cl)c1`, -2.16 and -0.143.

For the compound `C[C@@H]1CC[C@H]2C(=O)O[C@H](CN=[N+]=[N-])CN2[C@H]1c1ccc(Br)cc1`, the z-score is -3.4 and -0.0115. Under `C[C@@H]1CN2[C@@H](CC[C@@H](C)[C@@H]2c2ccc(Br)cc2)C(=O)O1` stands 0.248 and 0.391. The result for `COc1ccc(O[C@H]2C=C[C@@H](c3ccccc3)O[C@@H]2COC(=O)CCC(C)=NO[C@H](C)c2cn([C@H](CO)Cc3ccccc3)nn2)cc1` reads -0.764 and -2.3; that for `CON(C)C(=O)c1nnc2c3ccccc3n(S(=O)(=O)c3ccc(C)cc3)c2n1`, 0.14 and 0.0315; that for `COc1ccc(COC(=O)NN=C2C[C@@H](O)[C@@H](O)[C@@H]3[C@@H]4C(=O)N(C(C)(C)C)C(=O)[C@@H]4CC[C@H]23)cc1`, -0.156. Take `COC(=O)C1=C(C)N(Cc2ccccc2)[C@]23O[C@](C(=O)OC)(C(=O)N2[C@@H]1c1ccccc1)[C@@H](C(=O)OC)[C@H]3C(=O)OC`: the z-score is 0.185 and 0.568.

Regarding `C[C@@H]1CC[C@H]2C(=O)NC[C@@H](O)CN2[C@H]1c1ccc(Br)cc1`, the z-score was 0.211 and -0.52. Under `C#CCCCON=C1C[C@@H](O)[C@@H](O)[C@@H]2[C@@H]3C(=O)N(C4CCCCC4)C(=O)[C@@H]3CC[C@H]12` stands 0.471; under `C[C@@H]1CC[C@@H](C(=O)O)N[C@H]1c1ccc(-c2ccco2)cc1`, 0.617; under `C=CCN(C(=O)C1N(C(C)(C)CO)C(=O)C2C(C(=O)O)C3C=CC21O3)C(C)(C)C` (centres undefined), 0.676 and 0.647. Take `C=CCN(C(=O)C(c1cccs1)N(C(=O)/C=C\C(=O)O)c1ccc(CCO)cc1)C(C)(C)C` (centres undefined): the z-score is -1.18 and 0.821.

On to `Cc1ccc(S(=O)(=O)N[C@H]2COC(=O)[C@@H](Cc3ccccc3)NC(=O)[C@@H](C)COC(=O)CC=C[C@@H]2C)cc1`, for which the z-score is -1.13 and 1.05. The result for `CC(C)[Si]1(C(C)C)OCc2cc(CCCc3cc4c(c(CCc5ccccc5)n3)[Si](C(C)C)(C(C)C)OC4)nc(CCc3ccccc3)c21` reads -1.66 and 0.326; that for `O=c1n(-c2ccccc2)c(=O)n2n1CC[C@@H]1C(=NOC[C@@H](O)COCc3ccco3)[C@H]3O[C@H]3[C@@H](O)[C@@H]12`, 0.256 and -0.207. Consider `O=C1C[C@]2(c3ccc([N+](=O)[O-])cc3)C(=O)N(Cc3ccccc3)c3cc(CO)ccc3[C@H]2N1C1CCCCC1`, for which the z-score is -0.514 and -2.14. On to `CCOC(=O)[C@H](CC(C)C)NC(=O)CCC1CC(OC(=O)NCc2cccc3ccccc23)CC2(CCCC(COC(=O)NCc3ccccc3)O2)O1` (some centres undefined), for which the z-score is 0.184. Under `CCOC(=O)c1ccc(NC(=O)O[C@H]2[C@H](OC(=O)Nc3ccccc3)[C@H](OC(=O)Nc3ccccc3)[C@@H](OC)O[C@@H]2CO)cc1` stands -1.08 and -3.02. Under `CC[C@@H]1C(Sc2ccccc2)C(C(=O)O)[C@H](c2ccc(C)cc2)N1S(=O)(=O)c1ccc(C)cc1` (some centres undefined) stands 0.702 and 1.11; under `CCCC[C@@H]1CN2[C@@H](CC[C@@H](C)[C@@H]2c2ccc(Br)cc2)C(=O)O1`, -1.1 and 0.516. Under `C=CCN(CCCCC)C(=O)C(c1cccs1)N(C(=O)/C=C\C(=O)O)c1ccc(CCO)cc1` (centres undefined) stands 1.78 and 1.21; under `C=C(C)C(=O)OC[C@@H]1CN2[C@@H](CC[C@@H](C)[C@@H]2c2ccc(Br)cc2)C(=O)O1`, 0.419; under `COC(=O)C1=C2N(Cc3ccccc3)C(C)=C(C(=O)OC)[C@@H](c3ccccc3)N2C(=O)[C@](O)(C(=O)OC)C1`, -0.397 and -0.107. `C=C[C@@H](C)[C@@H](O)c1ccc(OCCO)cc1`: the z-score was 0.958 and -0.872. Under `C=CCN(Cc1ccccc1)C(=O)C1N(C(C)(C)CO)C(=O)C2C(C(=O)O)C3C=CC21O3` (centres undefined) stands 0.0296 and 1.03; under `C=CCN(C(=O)C1N(C(C)(C)CO)C(=O)C2C(C(=O)O)C3C=CC21O3)c1ccc(OC)cc1` (centres undefined), 0.925 and 0.494; under `COC(=O)c1c2oc(c1C(=O)OC)C(=O)N[C@@H](Cc1ccccc1)Cn1cc(nn1)C1(CCCCC1)NC(=O)N[C@H](CO)CC2`, 0.434 and -0.392. `C=C[C@H](C)[C@H](O)c1ccc(O)c2ccccc12`: the z-score is -2.53 and -2.69.

`CCOC(=O)C[C@H]1[C@H](OC(=O)c2ccccc2-c2ccccc2)[C@@H](NC(=O)Cc2ccc(OC)cc2)c2cc(OCCCO)ccc2N1C(=O)c1ccc2ccccc2n1`: the z-score was 0.218 and 0.868. Consider `CC(C)OC(=O)C=C1C[C@@H](c2ccccc2)O[C@@H](c2ccccc2)O1`, for which the z-score is -1.8 and -3.29.

As to `COC(=O)C1=C(C)N(Cc2ccccc2)C2=C(C(=O)c3ccccc3)[C@H](c3ccccc3)[C@@](O)(C(=O)OC)C(=O)N2[C@@H]1c1ccccc1`, the z-score was -0.317 and 0.332. Turning to `COC(=O)[C@@]1(Cc2ccc(F)cc2)[C@H]2c3cc(C(=O)N4CCCC4)n(Cc4c(CO)[nH]cc(C)c4=O)c3C[C@H]2CN1C(=O)c1ccccc1`, the z-score is -1.2 and -0.26. Under `C[N+](C)(C)CCCCCCNC(=O)[C@H]1C[C@H]2C(=O)N[C@@H](CCCC[N+](C)(C)C)C(=O)N2[C@H]1c1ccc(O)cc1` stands -0.602 and 0.494; under `CC(CO)N1C(=O)[C@@H]2C3C(=O)OCCC=C[C@H]3OC23C=CCN(CCN2CCOCC2)C(=O)[C@@H]13` (some centres undefined), 0.19 and 0.248. The result for `CCCC[C@@H]1CN2[C@H](c3ccc(Br)cc3)[C@@H](C)CC[C@H]2C(=O)O1` reads -1.36 and -0.797. Under `CO[C@H]1COC(=O)CC=C[C@H](C)[C@H](OC)COC(=O)[C@@H](C)COC(=O)CC=C[C@@H]1C` stands 0.183 and 0.0455.
